Experimental data: PubChem BioAssay (NCATS)
Values joined by “and” are separate entries in the source; they are usually repeats but may differ in a detail not shown here. Equal values may be shown once. A number with no mark means an inactive call. Results filed as inconclusive are left out. Entries that show only a call come without a potency. Active and inactive are the calls of the source. Calls follow the shape of the dose curve; as a rule, active = well fitted curve in the direction sought with a large enough effect; inconclusive = small, poorly fitted or top-dose-only effect, or another doubt; inactive = no such curve, though single readings can be large; an effect the other way counts as inactive or inconclusive.

What was measured:
[1] = biological target: Cytochrome P450 2C9 (Homo sapiens) (UniProt P11712); assay: qHTS Assay for Inhibitors and Substrates of Cytochrome P450 2C9 (AID 883); also: nearly all actives have a fitted effect of over 60% in size; also: potency is read from the fitted curve at half-maximal effect
Sequence of Cytochrome P450 2C9 (Homo sapiens) (P11712 whole entry, looked up): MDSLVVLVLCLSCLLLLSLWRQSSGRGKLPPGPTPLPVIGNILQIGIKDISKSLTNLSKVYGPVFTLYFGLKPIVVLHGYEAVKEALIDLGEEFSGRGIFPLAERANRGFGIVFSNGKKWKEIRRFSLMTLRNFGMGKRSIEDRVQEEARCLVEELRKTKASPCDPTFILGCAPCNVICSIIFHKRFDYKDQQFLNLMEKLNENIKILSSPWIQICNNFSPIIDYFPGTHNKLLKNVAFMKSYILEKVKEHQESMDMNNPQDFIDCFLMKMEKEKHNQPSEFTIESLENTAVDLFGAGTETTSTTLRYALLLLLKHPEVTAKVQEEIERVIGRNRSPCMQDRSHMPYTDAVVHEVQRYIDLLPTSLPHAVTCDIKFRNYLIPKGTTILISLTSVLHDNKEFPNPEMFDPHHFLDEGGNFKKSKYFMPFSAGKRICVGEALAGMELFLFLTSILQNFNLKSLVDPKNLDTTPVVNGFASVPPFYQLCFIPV
Method in brief: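 Luminescent read-out of deoxyluciferin hydroxylation, normalized to 57uM sulphaphenazole (AC100). Reaction: 10nM enzyme, 100uM Luciferin-H (equal to KM), 25mM KPO4, 10 min compound preincubation, then 60 min with NADPH regeneration, both at 37C.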

[2] = biological target: Cytochrome P450 3A4 (Homo sapiens) (UniProt P08684); assay: qHTS Assay for Activators of Cytochrome P450 3A4 (AID 885); also: nearly all actives have a fitted effect of over 65% in size
Sequence of Cytochrome P450 3A4 (Homo sapiens) (P08684 whole entry, looked up): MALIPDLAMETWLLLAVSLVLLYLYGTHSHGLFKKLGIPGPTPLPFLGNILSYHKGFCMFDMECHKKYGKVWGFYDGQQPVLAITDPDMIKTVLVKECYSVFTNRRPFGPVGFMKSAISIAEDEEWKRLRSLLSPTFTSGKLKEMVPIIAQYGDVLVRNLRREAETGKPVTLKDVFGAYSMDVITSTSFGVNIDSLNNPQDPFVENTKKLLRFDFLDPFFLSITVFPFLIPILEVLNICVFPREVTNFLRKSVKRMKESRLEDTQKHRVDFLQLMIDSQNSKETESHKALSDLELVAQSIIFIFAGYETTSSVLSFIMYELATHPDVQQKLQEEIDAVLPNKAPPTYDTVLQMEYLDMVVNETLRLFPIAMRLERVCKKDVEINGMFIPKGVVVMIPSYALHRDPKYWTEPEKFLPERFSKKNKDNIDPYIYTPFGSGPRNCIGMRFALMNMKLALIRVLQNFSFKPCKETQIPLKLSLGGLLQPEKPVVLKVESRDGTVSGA
Method in brief: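 Luminescent readout of luciferin formed from 25 uM Luciferin-PPXE (KM level) by 20 nM CYP3A4 in 200 mM KPO4, with 60 min NADPH-driven reaction at room temperature after 10 min compound exposure. Ketoconazole (57 uM) defined 100% inhibition.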

[3] = biological target: Cytochrome P450 2D6 (Homo sapiens) (UniProt P10635); assay: qHTS Assay for Inhibitors and Substrates of Cytochrome P450 2D6 (AID 891); also: nearly all actives have a fitted effect of over 60% in size; also: potency is read from the fitted curve at half-maximal effect
Sequence of Cytochrome P450 2D6 (Homo sapiens) (P10635 whole entry, looked up): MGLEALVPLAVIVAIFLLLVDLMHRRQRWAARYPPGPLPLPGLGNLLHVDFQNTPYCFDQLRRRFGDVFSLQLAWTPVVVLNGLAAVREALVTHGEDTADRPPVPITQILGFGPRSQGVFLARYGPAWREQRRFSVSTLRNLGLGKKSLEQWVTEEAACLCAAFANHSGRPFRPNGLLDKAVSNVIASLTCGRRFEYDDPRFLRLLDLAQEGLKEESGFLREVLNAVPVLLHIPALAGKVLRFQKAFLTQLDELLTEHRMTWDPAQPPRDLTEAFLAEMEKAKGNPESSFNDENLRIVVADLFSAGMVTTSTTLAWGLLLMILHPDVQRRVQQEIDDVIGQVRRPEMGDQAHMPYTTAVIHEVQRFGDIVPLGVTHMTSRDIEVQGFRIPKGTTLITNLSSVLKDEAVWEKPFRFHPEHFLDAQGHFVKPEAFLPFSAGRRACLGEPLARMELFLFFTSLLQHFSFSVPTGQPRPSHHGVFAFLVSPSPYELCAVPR
Method in brief: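 Luminescent read-out of luciferin formed by 5 nM human CYP2D6 demethylating 30 uM Luciferin-ME EGE (Km level) over 60 min at room temperature after NADPH regeneration addition. Data normalized to full inhibition by 1.43 uM quinidine.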

[4] = biological target: Cytochrome P450 2C19 (Homo sapiens) (UniProt P33261); assay: qHTS Assay for Inhibitors and Substrates of Cytochrome P450 2C19 (AID 899); also: nearly all actives have a fitted effect of over 60% in size; also: potency is read from the fitted curve at half-maximal effect
Sequence of Cytochrome P450 2C19 (Homo sapiens) (P33261 whole entry, looked up): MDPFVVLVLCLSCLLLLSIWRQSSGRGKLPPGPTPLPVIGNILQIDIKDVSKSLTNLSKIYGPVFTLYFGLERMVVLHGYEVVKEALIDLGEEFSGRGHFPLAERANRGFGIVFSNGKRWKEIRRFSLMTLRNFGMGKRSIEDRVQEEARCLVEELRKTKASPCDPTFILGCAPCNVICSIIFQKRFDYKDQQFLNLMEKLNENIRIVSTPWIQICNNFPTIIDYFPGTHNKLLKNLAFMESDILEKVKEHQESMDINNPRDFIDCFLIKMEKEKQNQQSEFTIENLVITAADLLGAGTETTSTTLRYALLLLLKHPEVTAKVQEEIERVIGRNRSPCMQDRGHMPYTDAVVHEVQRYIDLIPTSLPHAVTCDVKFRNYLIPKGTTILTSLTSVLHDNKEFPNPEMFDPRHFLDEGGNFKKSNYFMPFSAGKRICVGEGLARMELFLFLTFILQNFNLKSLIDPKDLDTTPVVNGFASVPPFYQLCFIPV
Method in brief: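 Luminescence readout of luciferin formed from 10uM Luciferin-H EGE (KM level) by 5 nM CYP2C19 in 50mM KPO4. 60 min NADPH-driven reaction at 37C after 10 min compound preincubation; data scaled to 57uM ketoconazole inhibition.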

Row | SMILES | Potency [1] | activity change, positive = activation [2] | Potency [3] | Potency [4]
1 | CCC(=O)[C@]12O[C@@]3(C4C(=O)OCCC41)N(CC)C(C)=C(C(=O)OC)C(c1ccccc1)N3C2=O (some centres not stated) | inactive | -34.2% [at 11.4 µM] | inactive | inactive
2 | CC(=O)Nc1ccc(C2C(C)CCC3C(=O)N4C(CCC(C)[C@@H]4c4ccc(NC(C)=O)cc4)C(=O)N32)cc1 (some centres not stated) | inactive | -34.4% [at 11.4 µM] | inactive | inactive
3 | COC(=O)C1=C(C)N(Cc2ccccc2)[C@]23O[C@](C(=O)OC)(C(=O)N2C1c1ccccc1)C1C(=O)N(c2ccccc2)C(=O)C13 (some centres not stated) | inactive | -42.8% [at 11.4 µM] and -32.3% [at 11.4 µM] | inactive | inactive
4 | COC(=O)C1=C(C)N(Cc2ccccc2)[C@]23O[C@](C(=O)OC)(C(=O)N2C1c1ccccc1)C(C(=O)OC)=C3C(=O)OC (some centres not stated) | inactive | -58% [at 11.4 µM] | inactive | –
5 | CCCCC#CC1C=CC(Oc2cc(OC)c(OC)c(OC)c2)C(CO)O1 (configuration not stated) | inactive | -45% [at 11.4 µM] | inactive | –
6 | CCN1C(C)=C(C(=O)OC)C(c2ccccc2)N2C(=O)[C@@]3(C(=O)OC)O[C@@]12C1C(=O)CCCC13 (some centres not stated) | inactive | -36.9% [at 11.4 µM] | inactive | inactive
7 | COC(=O)C1=C(C)N(Cc2ccccc2)c2c(C(=O)OC)c(C(=O)OC)c(C(=O)OC)c(=O)n2C1c1ccccc1 (configuration not stated) | inactive | -58.7% [at 11.4 µM] and -55.1% [at 11.4 µM] | inactive | inactive
8 | COc1ccccc1/C=C/C1=CC2(C)CC1(C)C(c1ccccc1OC)CC2=O (configuration not stated) | 3.98 µM (active) | -56.9% [at 11.4 µM] | inactive | 3.16 µM (active)
9 | CCN1C(C)=C(C(=O)OC)C(c2ccccc2)N2C(=O)[C@](O)(C(=O)OC)CC(C#N)=C12 (some centres not stated) | inactive | -38.3% [at 11.4 µM] | inactive | –
10 | C=C/C1=C/Cc2ccccc2C(C[N+](=O)[O-])C(C(=O)OC)(C(=O)OC)C1 (configuration not stated) | inactive | -46.3% [at 11.4 µM] | inactive | –
11 | CCC/C=C/C1C(=O)C2OC2C2(OCC(CC)(CC)CO2)C1CO (configuration not stated) | inactive | -53.3% [at 11.4 µM] | inactive | –
12 | CC(C)CCN1CCc2nc(-c3ccccc3)c3c(c2C1)COC(C)C3 (configuration not stated) | inactive | -56% [at 11.4 µM] | inactive | inactive
13 | COC(C1CCCCC1)C(C)C(OCc1cccc(Br)c1)C(C)CO (configuration not stated) | inactive | -47.3% [at 11.4 µM] | inactive | 1.58 µM (active)
14 | COc1ccc(OC2C(O)COC2/C=C/C#Cc2ccccc2)cc1 (configuration not stated) | inactive | -57.7% [at 11.4 µM] | inactive | inactive
15 | COC(=O)NC(c1ccccc1)C(C(=O)OC)C(=O)OC (configuration not stated) | inactive | -40.4% [at 11.4 µM] | 0.0079 µM (active) | –
16 | COC(=O)NC(c1cccs1)C(C(C)=O)C(=O)OC (configuration not stated) | inactive | -34.2% [at 11.4 µM] | inactive | –
17 | COC(=O)C/C=C/C(C)C(OCc1cccc(-c2ccccc2)c1)C1CCCCC1 (configuration not stated) | inactive | -35.3% [at 11.4 µM] | inactive | inactive
18 | C=C(C)C(O)/C=C/c1ccccc1OC (configuration not stated) | inactive | -35.5% [at 11.4 µM] | inactive | –
19 | C=CCC1(C)OC=Cc2nc3cc(Cl)c(Cl)cc3nc21 (configuration not stated) | inactive | -59.2% [at 11.4 µM] | inactive | 3.98 µM (active)
20 | O=Cc1ccc(OC2C=CC(C#Cc3ccccc3)OC2CO)cc1 (configuration not stated) | 2.51 µM (active) | -42% [at 11.4 µM] | inactive | –
21 | COc1cccc(C2C(C)CCC3C(=O)N(C)C(C(C)C)C(=O)N32)c1 (configuration not stated) | inactive | -59.1% [at 11.4 µM] | inactive | –
22 | CC(=O)OCC1OC(C#CCC2CCCCC2)C=CC1OC(C)=O (configuration not stated) | inactive | -56.3% [at 11.4 µM] | inactive | inactive
23 | COC(=O)NC(/C=C/c1ccccc1)[C@]1(C(C)=O)CCCC1=O (some centres not stated) | inactive | -41.6% [at 11.4 µM] | inactive | –
24 | CC12C=C(/C=C/c3ccc(C(F)(F)F)cc3)C(C)(C1)C(c1ccc(C(F)(F)F)cc1)CC2=O (configuration not stated) | inactive | -39% [at 11.4 µM] | – | inactive
25 | COC(=O)C1=C(C)N(Cc2ccccc2)[C@]23O[C@](C(=O)OC)(C(=O)N2C1c1ccccc1)C1C(=O)N(C)C(=O)C13 (some centres not stated) | inactive | -51.8% [at 11.4 µM] and -36.4% [at 11.4 µM] | inactive | inactive
26 | C=CCOC(=O)C(C(C)=O)C(NC(=O)OC)c1ccco1 (configuration not stated) | inactive | -42.1% [at 11.4 µM] | inactive | inactive
